High-throughput results from PubChem.
Shown are actives, neighbours in structure and some others; about 7.9% of the full set was active somewhere.
LASV entry inh = Lassa virus entry inhibition | Lassa virus pseudotype entry inhibition, cell reporter | AID 540256 | 300,000 tested, 1.2% active | Potency, µM (doses to about 37.9 µM), without a hit: at the highest dose activity change, negative = inhibition, most hits filed as inhibitors; calls by dose curve; tested in HEK293 cells; also: potency is read from the fitted curve at half-maximal effect; nearly all actives have a fitted effect of over 50% in size
MARV entry inh = inhibitors of Marburg virus binding or cell entry; Potency, µM (series often up to 37.8 µM), inactives show at the top dose activity change, negative = inhibition, actives largely listed as inhibitors; AID 540276; Marburg virus pseudotyped entry inhibition, cell reporter; 300,000 tested, 1.8% active; calls by dose curve; tested in HEK293 cells; also: potency is read from the fitted curve at half-maximal effect
HCMV inh = inhibitors of human cytomegalovirus. HFF cells, HCMV-luciferase reporter, 72 h; stronger effect = lower value. activity change, negative = inhibition, % at 57.5 µM. 410,000 tested, 4.5% active. AID 1259415; in the data active = activity change below about -60%; inconclusive = no clear call, values can overlap the other calls; inactive = above about -39%
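Luciferase read-out from HCMV-luciferase-infected HFFs (MOI 1 PFU/cell) 72 h post infection at 37C; compounds added after 16 h cell attachment; activity normalized between buffer-only basal and Salinomycin (10uM) inhibitor controls.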
HCV inh = HCV inhibition | Huh7.5.1 HCVcc-Cre infection, luciferase reporter, 44 h | Potency, µM (series often up to 41.8 µM), inactives show at the highest dose activity change, negative = inhibition, usual class: inhibitors | 340,000 tested, 3.4% active | AID 651820; active = well fitted inhibition curve with a large enough effect; inconclusive = small, poorly fitted or top-dose-only effect, or another doubt; inactive = no such curve, though single readings can be large or run the other way; also: potency is read from the fitted curve at half-maximal effect
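Cells seeded at 1,000/well and cultured 4 h, then compounds added followed by HCVcc-Cre virus (~0.5 moi). After 44 h further culture, luciferase substrate was added, plates held 15 min at room temperature, and luminescence read for 15 sec.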
FMDV inh = antivirals against foot and mouth disease virus. FMDV antiviral cell-based qHTS. 410,000 tested, 1.2% active. AID 1159524. Potency, µM (top dose mostly 57.9 µM), for inactives: at the highest dose activity change, negative = inhibition, hits mostly inhibitors; calls by dose curve; tested in HEK293T cells; also: read-out not given here; potency is read from the fitted curve at half-maximal effect; nearly all actives have a fitted effect of over 45% in size
* = called active by the depositor; [ ] = another dose, or the depositor's remark. % is scaled to controls: 0 for no effect and ±100 for the full control effect.

`C#CC[N+](C)(C)CCCCCCCCC` gave LASV entry inh -9.7%, MARV entry inh inconclusive, HCMV inh -94.7*, HCV inh inconclusive and FMDV inh -9.8%.
Screening Cc1nc2ccccn2c1C(=O)NC1CCCc2ccccc21 (stereo unspecified) returned HCMV inh -72.3*, HCV inh 7.08µM* and FMDV inh inconclusive.
O=C(O)CCC(=O)Nc1ccc(C(=O)OC2CCCCC2)cc1 was read as LASV entry inh -2.1%, MARV entry inh -12.7%, HCMV inh -2.7 and HCV inh 6.8%.
COc1ccccc1NC(=O)c1c([N+](=O)[O-])c(C(C)(C)C)nn1C was read as LASV entry inh -18.9%, MARV entry inh -10.7%[46.1 µM], HCMV inh -67.7*, HCV inh 4.6% and FMDV inh -24.5%.
For CCOC(=O)NN=Cc1ccccc1-c1cc(OC)ccc1OC the results were MARV entry inh -4.0%[14.2 µM].
CCOC(=O)[C@]12C[C@@H]3OCCN(C(=O)N[C@@H]1c1ccccc1)[C@@H]32 was read as MARV entry inh 1.5%[14.2 µM].
`C=C(C)Cn1c(=O)c2c(nc3n2CCN3c2ccc(CC)cc2)n(C)c1=O` gave LASV entry inh 16.9%[46.1 µM], HCMV inh inconclusive and FMDV inh -21.9%.
Cc1cccc(C)c1-n1nnnc1C1(C)CCC(=O)N1Cc1ccco1 (stereo unspecified) was read as HCMV inh -10.9 and FMDV inh -19.7%.
Cc1ccc(NC(=O)Cn2c(=O)n(Cc3nc(-c4ccccc4)no3)c(=O)c3cc4c(cc32)OCO4)cc1C was read as LASV entry inh -23.2%[46.1 µM], HCMV inh 17.9 and FMDV inh inconclusive.
`CCCCC[C@@H](/C=C/C1C(=O)C=C[C@H]1C/C=C\CCCC(=O)OC)OC(C)=O` (stereo partly specified) gave HCMV inh 1.6, HCV inh -9.3%[8.37 µM] and FMDV inh 28.2µM*.
COc1ccccc1N(CC(=O)NCCSCc1cccc(C)c1)S(=O)(=O)c1ccccc1 was read as LASV entry inh inconclusive, MARV entry inh inconclusive, HCMV inh -36.9, HCV inh 12.6µM* and FMDV inh inconclusive.
Cc1ccc(C)c(N2CCN(C(=O)C34CC5CC(C3)CC(n3nnc(C)n3)(C5)C4)CC2)c1 was read as LASV entry inh inconclusive, MARV entry inh inconclusive, HCMV inh -38.0, HCV inh 17.8µM* and FMDV inh inconclusive.
For N#C/C(=C\c1c(Cl)cccc1Cl)c1nc2ccccc2[nH]1 the results were LASV entry inh inconclusive, MARV entry inh inconclusive, HCMV inh -69.6*, HCV inh -26.0% and FMDV inh -17.6%.
`Cc1ccc(S(=O)(=O)Nc2cc3c4c(c2)CCC(=O)N4CCC3)cc1` gave LASV entry inh inconclusive, MARV entry inh -4.5%[46.1 µM], HCMV inh 38.3, HCV inh -14.8%[8.37 µM] and FMDV inh 7.2%.
`Cc1cc(NC(=O)c2coc(=O)c(Br)c2)ccc1C(C)C` gave LASV entry inh 1.6%, MARV entry inh inconclusive, HCMV inh 51.4, HCV inh 8.1% and FMDV inh 1µM*.
Screening Cc1ccc(N(CC(=O)N2CCN(c3ccc(Cl)cc3)CC2)S(=O)(=O)c2c(C)noc2C)cc1 returned LASV entry inh -1.2%[46.1 µM], MARV entry inh 19.4%[46.1 µM], HCMV inh -20.1 and FMDV inh -10.3%.
For COc1ccccc1-c1ccc(SCc2ccc([N+](=O)[O-])cc2)nn1 the results were LASV entry inh inconclusive, MARV entry inh 10µM*, HCMV inh -68.1*, HCV inh inconclusive and FMDV inh -14.0%.
`Cc1cc(C)n(-c2ccc(C(=O)NCC(=O)Nc3cc(Cl)ccc3Cl)cc2)n1` gave HCMV inh active, HCV inh -6.1% and FMDV inh -19.0%.
For COc1ccc(NC(=O)c2nn(C34CC5CC(CC(C5)C3)C4)cc2[N+](=O)[O-])cc1 the results were LASV entry inh inconclusive, MARV entry inh inconclusive, HCMV inh 15.0, HCV inh 10.5% and FMDV inh -14.7%.
For Cc1ccc(OCCCN2C(=O)C(=O)c3cccc(C)c32)cc1 the results were LASV entry inh inconclusive, MARV entry inh inconclusive, HCMV inh 55.7, HCV inh -23.8% and FMDV inh -10.6%.
Cc1nc2c([N+](=O)[O-])c(C)c(C)cc2[nH]1 was read as LASV entry inh 2.8%, MARV entry inh 11.3%[46.1 µM], HCMV inh -15.4, HCV inh 0.4% and FMDV inh 1.2%.
